Sampled rows, rich in hits. Any-hit rate of the full collection: about 21%.
Pf growth 96h = inhibits malaria parasite growth, 96 h; P. falciparum luciferase reporter growth, 96 h; Potency, µM (highest dose often 28.7 µM), for the others: at the highest dose activity change, negative = inhibition, actives largely listed as inhibitors; 6.9% of 320,000 active; AID 504834; also: potency is read from the fitted curve at half-maximal effect; % is scaled to controls: 0 for no effect and ±100 for the full control effect
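P. falciparum expressing integrated firefly luciferase, in erythrocytes at 2% hematocrit, 0.05% parasitemia, incubated with compounds 96 h at 37 C, 5% CO2. Growth inhibition read as loss of luminescence; two-generation exposure targets delayed-death apicoplast inhibitors.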
Shiga inhibitor = Shiga toxin inhibition | inhibition, % at 38.7 µM | AID 2315 | 9.2% of 290,000 active | Vero cells, Shiga toxin protein synthesis inhibition reporter; in the data active = inhibition mostly above about 28%, no sharp cut-off; inactive = mostly below about 43%; also: 0% is about no effect
HCMV inh = inhibitors of human cytomegalovirus; activity change, negative = inhibition, % at 57.5 µM; 4.5% of 410,000 active; AID 1259415; HFF cells, HCMV-luciferase reporter, 72 h; hits give low values; in the data active = activity change below about -60%; inconclusive = no clear call, values can overlap the other calls; inactive = above about -39%; also: % is scaled to controls: 0 for no effect and ±100 for the full control effect
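Two compound doses tested in HFFs infected with HCMV-luciferase, MOI 1 PFU/cell, 72 h at 37C. Lysate luminescence read with OneGlo; data normalized against buffer-only and 10uM Salinomycin inhibitor controls.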
Pf growth 48h = inhibits P. falciparum growth in the first generation, 48 h | P. falciparum luciferase growth in erythrocytes, 48 h | 5.9% of 310,000 active | AID 504832 | Potency, µM (series often up to 28.7 µM), for inactives: at the top dose activity change, negative = inhibition, hits mostly inhibitors; also: potency is read from the fitted curve at half-maximal effect; % is scaled to controls: 0 for no effect and ±100 for the full control effect
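First compound was added to culture medium, then infected red cells at 0.1% parasitemia and 2% hematocrit (final). After incubation at 37 C under 5% CO2, luciferase detection reagent was dispensed and light output recorded.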
CHX counter = counter-screen for Shiga toxin inhibitors: cycloheximide protein synthesis inhibition | cell reporter, cycloheximide protein synthesis inhibition counterscreen | max response, % | 12% of 300,000 active | AID 2314; in the data active = max response mostly above about 13%, no sharp cut-off; inactive = mostly below about 14%; also: read at 38.3 µM for the half of the compounds with a filed dose; 0% is about no effect
HCV inh = HCV inhibition; Huh7.5.1 HCVcc-Cre infection, luciferase reporter, 44 h; Potency, µM (top dose mostly 41.8 µM), for inactives: at the highest dose activity change, negative = inhibition, hits mostly inhibitors; 3.4% of 340,000 active; AID 651820; also: potency is read from the fitted curve at half-maximal effect; % is scaled to controls: 0 for no effect and ±100 for the full control effect
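Antiviral activity was scored by luciferase reporter output from cells infected with HCVcc-Cre (~0.5 moi) in presence of compound, 44 h infection period, cells seeded 1,000/well 4 h prior.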
Starred values were filed as active, the others as inactive. Unless noted, calls follow the shape of the dose curve; as a rule, active = well fitted inhibition curve with a large enough effect; inconclusive = small, poorly fitted or top-dose-only effect, or another doubt; inactive = no such curve, though single readings can be large or run the other way.

How did CCOC(=O)c1nc(N/N=C/c2ccccc2)sc1Br do in these assays?
Pf growth 96h: inconclusive; Shiga inhibitor: 21; HCMV inh: -9; Pf growth 48h: 17%; CHX counter: 13*; HCV inh: inconclusive

Results for CCn1cc(/C=C(\NC(=O)c2ccccc2F)C(=O)NCCN2CCOCC2)c2ccccc21 ?
Pf growth 96h: inconclusive; Shiga inhibitor: -21; HCMV inh: 16; Pf growth 48h: -17%; CHX counter: 7; HCV inh: -6%

What do the screens show for `Clc1ccc(-c2cnn3c(-c4ccncc4)ccnc23)cc1`?
Pf growth 96h: 277%; Shiga inhibitor: 89*; HCMV inh: 41; Pf growth 48h: inactive; CHX counter: 35*; HCV inh: -4%

How did Cc1cc(NC(=O)c2cc(-c3ccc(Cl)cc3)on2)nn1Cc1ccc(Cl)cc1 do in these assays?
HCMV inh: -37

How did COc1cc(-c2cc3nc(C)c(C)c(=O)n3[nH]2)cc(OC)c1OC do in these assays?
Pf growth 96h: 97%; Shiga inhibitor: -9; HCMV inh: -5; Pf growth 48h: 10µM*; CHX counter: 2; HCV inh: -19%

Results for CCc1nn(CC(=O)N2CCN(c3cccc(C)c3C)CC2)c(=O)c2cc3sccc3n12 ?
HCMV inh: -19

What do the screens show for `Clc1ccc(OCCN2CCOCC2)cc1Cl`?
Pf growth 96h: 26%; Shiga inhibitor: 70*; HCMV inh: -22; CHX counter: 17; HCV inh: -3%

Results for N#Cc1ccc(Sc2nc3ccccc3[nH]2)cc1C#N ?
Pf growth 96h: 34%; Shiga inhibitor: -9; HCMV inh: -77*; Pf growth 48h: 15%; CHX counter: 1; HCV inh: -5%

What do the screens show for `Cc1ccc2c(CN3CCOCC3)cc(=O)oc2c1C`?
Pf growth 96h: inconclusive; Shiga inhibitor: 22; HCMV inh: 36; Pf growth 48h: 33%; CHX counter: 13; HCV inh: 17%

What do the screens show for `O=C1CC(C(=O)N2CCN(c3ccccc3)CC2)CN1Cc1ccccc1` (configuration not stated)?
HCMV inh: -5; HCV inh: 13%

What do the screens show for `CCOC(=O)c1cccc(NC(=O)c2ccc(NC(=O)c3ccco3)cc2)c1`?
Pf growth 96h: -2%; Shiga inhibitor: -14; HCMV inh: -64*; Pf growth 48h: inconclusive; CHX counter: -3; HCV inh: inconclusive

What do the screens show for `CCOC(=O)c1ccc(NC(=O)CC2Sc3ccc(C(F)(F)F)cc3NC2=O)cc1` (configuration not stated)?
HCMV inh: -65*

What do the screens show for `COc1ccc(CC(=O)Nc2cc3oc4ccccc4c3cc2OC)cc1`?
Pf growth 96h: 10µM*; Shiga inhibitor: 111*; HCMV inh: 63; Pf growth 48h: 46%; CHX counter: 63*; HCV inh: 4.5µM*

What do the screens show for `O=[N+]([O-])c1ccc(N/N=C/c2cn(Cc3ccc(F)cc3)c3ccccc23)nc1`?
Pf growth 96h: 5%; Shiga inhibitor: -49; HCMV inh: inconclusive; Pf growth 48h: 32%; CHX counter: 8; HCV inh: 9%

How did CC(NC(=S)Nc1ccccc1Cl)C(c1cccs1)N1CCCC1 (configuration not stated) do in these assays?
Pf growth 96h: 12µM*; Shiga inhibitor: 10; HCMV inh: inconclusive; Pf growth 48h: inconclusive; CHX counter: -2; HCV inh: 5%

Results for Cc1sc2ncnc(NCCCO)c2c1C ?
Pf growth 96h: inconclusive; Shiga inhibitor: -11; HCMV inh: -18; CHX counter: -1; HCV inh: -11%

How did c1ccc(-c2noc(C3CCCCC3)n2)nc1 do in these assays?
Pf growth 96h: 34%; Shiga inhibitor: 66*; HCMV inh: 56; Pf growth 48h: 197%; CHX counter: 32*; HCV inh: -16%

Results for Cc1ccc(NC(=O)c2ccc3c(=O)n4c(nc3c2)CCC4)cc1F ?
Pf growth 96h: 180%; HCMV inh: 8; Pf growth 48h: 136%; HCV inh: inconclusive

Results for CNC(=O)c1ccc(OCc2ccccc2)c(OC)c1 ?
Shiga inhibitor: 19; HCMV inh: 46; Pf growth 48h: -4%; CHX counter: 20*; HCV inh: -3%

What do the screens show for `Cc1cc(Cl)c2oc(C(=O)NCCC3CCCCO3)c(C)c2c1` (configuration not stated)?
Pf growth 96h: -20%; Shiga inhibitor: 87*; HCMV inh: 75; Pf growth 48h: 59%; CHX counter: 22; HCV inh: 25µM*

Screening results: PubChem BioAssay, National Center for Advancing Translational Sciences (NCATS)
